The full ranking holds about 39,000 sequences; the median of “fluorescence intensity (a.u.)” is about 4,300, and the highest 2% start at about 39,000. What follows is part of a selection rich in the highest values, with near analogues and random picks from the rest.

The target in the assay is T1, OsSMF1 (Oryza sativa, UniProt Q6ZLB0 1-436).
T1 sequence: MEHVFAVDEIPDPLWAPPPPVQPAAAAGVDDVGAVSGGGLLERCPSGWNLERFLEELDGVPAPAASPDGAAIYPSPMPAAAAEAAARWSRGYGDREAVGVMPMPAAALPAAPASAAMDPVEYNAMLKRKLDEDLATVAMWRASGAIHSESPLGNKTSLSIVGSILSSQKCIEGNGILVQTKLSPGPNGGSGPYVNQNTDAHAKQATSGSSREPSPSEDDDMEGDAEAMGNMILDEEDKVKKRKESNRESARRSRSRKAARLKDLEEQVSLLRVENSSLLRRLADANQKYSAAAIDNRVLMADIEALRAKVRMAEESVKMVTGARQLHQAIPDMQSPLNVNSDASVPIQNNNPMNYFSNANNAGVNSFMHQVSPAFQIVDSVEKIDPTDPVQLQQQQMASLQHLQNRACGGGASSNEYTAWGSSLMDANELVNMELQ
The assay can be described thus: protein-binding microarray (RPBM); PBS, 2% BSA, 51.3 ng/ul salmon testes DNA, 50 uM zinc acetate, 200 nM TF, 25 C, 1 h; high values mean tight binding. To be noted: protein: recombinant; tags: N-terminal polyhistidine and DsRed monomer fusion (pET32a); chain copies: 2; label: CyDye5-dUTP incorporated in the synthesized complementary strand; 3' TTTTT single-stranded linker to array surface; dsDNA, one strand shown. In short, it runs like this:
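Ni–NTA purification followed expression in E. coli BL21-CodonPlus of transcription factors fused N-terminally to a polyhistidine tag and DsRed. At 200 nM in PBS with 2% BSA, salmon testes DNA and 50 µM zinc acetate, the protein was incubated for 1 h at 25 °C with a custom Agilent array that had been primer-extended with Cy5-dUTP and blocked with 2% BSA. After washing, the array was read on an Axon 4000B scanner. The binding signal is per-feature fluorescence intensity in arbitrary units.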
Take “GGCCAGTTCTCTTCCACGTGGAGGCGGCCTCTCACAGCCGCGGAGTCACCTAGTGCAG”: the binding signal is 10300 fluorescence intensity (a.u.).
Then “ATTGAAGCCTATTTATTGGTAATACGTAATCTAGATTTGACGGAGTCACCTAGTGCAG”, with 3700 fluorescence intensity (a.u.); and “ACCGGCTCACTTATGCGCGCGCGGCGCTGAGGTGGCCGCACGGAGTCACCTAGTGCAG”, with 5200 fluorescence intensity (a.u.).
With “GGAAGCGCCAGCCAGCGCTCGCCGTTGTCACCTGTCACACCGGAGTCACCTAGTGCAG”, the binding signal is 3480 fluorescence intensity (a.u.).
With “GGCGGCGCCGACGACTCCGCGCCGCTCGGCCTCATCGTCGCGGAGTCACCTAGTGCAG” the figure was 3190 fluorescence intensity (a.u.); with “CATCCGTCGCTTCGCTTTCGTTCGAACGCGTTGGACCCAGCGGAGTCACCTAGTGCAG”, 3160 fluorescence intensity (a.u.); with “ATGTTTGTGAAGTGACATATCACATATTGATCTATCATACCGGAGTCACCTAGTGCAG”, 5200 fluorescence intensity (a.u.).
Then “CTACCAGACCCGTGGGCCGGCTCTGCCTCGCCTAATCCAGCGGAGTCACCTAGTGCAG”, with 47000 fluorescence intensity (a.u.); and “AATTGATCTTCAGAGCCCACGTAGGTATTAGACTTTCCTACGGAGTCACCTAGTGCAG”, with 6290 fluorescence intensity (a.u.).
Take “GCCTAATTACATCATGATTTGACAATGTTGTGCTACAGTACGGAGTCACCTAGTGCAG”: the binding signal was 4210 fluorescence intensity (a.u.).
Then “TACTTAGTAGCTAGGAGCTATATTGGTTGGAAAGGAGCGCCGGAGTCACCTAGTGCAG”, with 51200 fluorescence intensity (a.u.).
On to “AATCTGCACCGGTTTTGATAGTTAAGGGACTAATTGTATCCGGAGTCACCTAGTGCAG”, for which the binding signal was 41700 fluorescence intensity (a.u.).
Then “TGTCAGTTGGCGAGGGATGCACTGATGACTATGCTAGTGCCGGAGTCACCTAGTGCAG”, with 4860 fluorescence intensity (a.u.).
Then “GTGGGCCATCTGACAGTGCATACAGGAACTTTCCCCTTCTCGGAGTCACCTAGTGCAG”, with 4930 fluorescence intensity (a.u.); and “CTAATATGGATAGATTGAAACATCAAGGACTAAACTGAGCCGGAGTCACCTAGTGCAG”, with 3460 fluorescence intensity (a.u.); and “TTAAGGTGTGTTTAGTTCCACGTCAAAATTAGAAGTTTGACGGAGTCACCTAGTGCAG”, with 7090 fluorescence intensity (a.u.).
In the case of “AGGTTGGTGATTCAGAGATGTCGAGACGTGTGTTCTTTTGCGGAGTCACCTAGTGCAG”, the binding signal is 4270 fluorescence intensity (a.u.).
Then “CGGGAGAGAGATCAGATGCGGCATGGCGTGGCCGTGGCGTCGGAGTCACCTAGTGCAG”, with 3380 fluorescence intensity (a.u.); and “GCTCATAGAGCTACACACTGATGACAAGACATAAGGGAAGCGGAGTCACCTAGTGCAG”, with 4350 fluorescence intensity (a.u.); and “TCGTCGACTACGTGTTGGTGTTTCATGCCGCCAAGTCGACCGGAGTCACCTAGTGCAG”, with 5250 fluorescence intensity (a.u.).
With “AAACACTGAAATTTTAGCATCACGAAGTTCTCACCGAGACCGGAGTCACCTAGTGCAG” the figure was 5200 fluorescence intensity (a.u.); with “CGGGTAGGCGAACACGTCGCTGACGCCGCACCGCTCCAGCCGGAGTCACCTAGTGCAG”, 6760 fluorescence intensity (a.u.); with “CGTGCATCCGCTTGTGCTGCCACTTCGACAGCCCGCCCGGCGGAGTCACCTAGTGCAG”, 3570 fluorescence intensity (a.u.).
Then “ACCTTCATTGGATCTGCCTCCCTGCAAGCCTCTGCCTCAACGGAGTCACCTAGTGCAG”, with 43300 fluorescence intensity (a.u.); and “TTGGGAGGGAGAGTGGTAAAGGGTGCTGGGGCTTTGGCTGCGGAGTCACCTAGTGCAG”, with 4250 fluorescence intensity (a.u.).
As to “CGTCGTGCTCGTCGACGTCGTGCACTCCGTCGCCATCGTGCGGAGTCACCTAGTGCAG”, the binding signal was 3220 fluorescence intensity (a.u.).
With “GGCGGCACAGGTCGCCGTCGTCGCCACCGACGCGGCGTCGCGGAGTCACCTAGTGCAG” the figure was 3730 fluorescence intensity (a.u.).
Consider “TGCAAATTGCGAGACGGATTTATTAAGCCTAGTTAATCCGCGGAGTCACCTAGTGCAG”, for which the binding signal was 39400 fluorescence intensity (a.u.).
Then “TTGGCCGGTAACGCGTCATGACTCATGAGCTACTGGACTTCGGAGTCACCTAGTGCAG”, with 9990 fluorescence intensity (a.u.); and “CCACCGGAAACAGGGAAGAAGAGGGGTCGAGAAAGGGGAGCGGAGTCACCTAGTGCAG”, with 4020 fluorescence intensity (a.u.); and “ACTATAATTCATGGGATTATGTGCCAGCAGTCATAATATCCGGAGTCACCTAGTGCAG”, with 3180 fluorescence intensity (a.u.).
Then “GGCGCCAGCCCCGGTGCCGGGGAGTGTGGCGGAGCGGGAGCGGAGTCACCTAGTGCAG”, with 3910 fluorescence intensity (a.u.); and “GGTGTGAGTGTGATGTTGCTCGTGTAATGATGCGTGTGCGCGGAGTCACCTAGTGCAG”, with 5000 fluorescence intensity (a.u.).
With “ATTTGCGCTGATATATTATCTAACGTGACACGATTAATCCCGGAGTCACCTAGTGCAG” the figure was 6030 fluorescence intensity (a.u.); with “ACCTCTGGTAGCAGCAGCAGCTCGCACGCAGCTCATCGTGCGGAGTCACCTAGTGCAG”, 40700 fluorescence intensity (a.u.).
On to “TGGCCCAACACATCAACGTTACATCACGGGCTTTAACGTTCGGAGTCACCTAGTGCAG”, for which the binding signal was 3290 fluorescence intensity (a.u.).
“GGATTGACGGGGACGCGGTGGTGGCGCCAACGGATGGACGCGGAGTCACCTAGTGCAG”: the binding signal is 6220 fluorescence intensity (a.u.).
With “ACCTACATGTGCGTAATATTCGTGGACACCAGGATTTAAACGGAGTCACCTAGTGCAG” the figure was 3510 fluorescence intensity (a.u.).
With “CAACACGCTCGATATCATCTAGTTAAACTAACCTAGTGTGCGGAGTCACCTAGTGCAG” the figure was 42700 fluorescence intensity (a.u.); with “TGACCAAAATTTGAAACTTTCAATACAATTATGAAACTTTCGGAGTCACCTAGTGCAG”, 6370 fluorescence intensity (a.u.).
Regarding “CTCAAAGCATTATAAAACTTGCTGGCTTTGTCCCCTTCATCGGAGTCACCTAGTGCAG”, the binding signal was 3250 fluorescence intensity (a.u.).
Then “TTACGATCACCGAAAAGTGGTAGCGTACGTGTTGAGTGTGCGGAGTCACCTAGTGCAG”, with 4140 fluorescence intensity (a.u.).

These data come from publication PMC7819943, “Rice protein-binding microarrays: a tool to detect cis-acting elements near promoter regions in rice”.
